About 2,000 (36%) of roughly 5,500 compounds were called active. Roughly 18% stayed inconclusive and do not appear here. No stated cut-off is given here; in the data, active means normalized growth mostly below about 0.91 (no sharp cut-off); inconclusive means no clear call, values can overlap the other calls; inactive means mostly above about 0.92. The list shows a part of the results.
Assay: chemical genetic growth profiling, strain panel (AID 1159580);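 further: tested at 20 µM; growth read once vehicle control cultures reached saturation at 30 °C; 1 = growth at the plate median or of vehicle wells; lower values mean less growth of the strain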
Settings: growth OD

Measured: normalized growth

Cc1onc(-c2ccccc2)c1C(=O)NC1C(=O)N2[C@@H]1SC(C)(C)[C@@H]2C(=O)O (some centres not stated)
inactive: S. cerevisiae deletion strains, locus YJR075W, strain HOC1, active compounds read low 1.02 | S. cerevisiae deletion strains, locus YKL009W, strain mrt4, active compounds read low 1.01 | S. cerevisiae deletion strains, locus YKL068W, active compounds read low 1.01 | S. cerevisiae deletion strains, locus YKL085W, strain MDH1 (second series), active compounds read low 1.01 | S. cerevisiae deletion strains, locus YKL085W, strain MDH1, active compounds read low 1.01 | S. cerevisiae deletion strains, locus YKL160W, strain elf1, active compounds read low 1.06 | S. cerevisiae deletion strains, locus YKL190W, strain CNB1, active compounds read low 1.01 | S. cerevisiae deletion strains, locus YKR001C, strain vps1, active compounds read low 1.01 | S. cerevisiae deletion strains, locus YKR026C, strain gcn3, active compounds read low 1.02 | S. cerevisiae deletion strains, locus YKR091W, strain srl3, active compounds read low 1.01 | S. cerevisiae deletion strains, locus YLL001W, strain dnm1, active compounds read low 1.02 | S. cerevisiae deletion strains, locus YLL026W, active compounds read low 1.01 | S. cerevisiae deletion strains, locus YLL041C, strain sdh2, active compounds read low 1.01 | S. cerevisiae deletion strains, locus YLR027C, strain aat2, active compounds read low 1.01 | S. cerevisiae deletion strains, locus YLR039C, strain RIC1, active compounds read low 1.01 | S. cerevisiae deletion strains, locus YLR058C, strain SHM2, active compounds read low 1.01 | S. cerevisiae deletion strains, locus YLR102C, strain apc9, active compounds read low 1 | S. cerevisiae deletion strains, locus YLR113W, strain HOG1, active compounds read low 0.975 | S. cerevisiae deletion strains, locus YLR221C, strain rsa3, active compounds read low 1.03 | S. cerevisiae deletion strains, locus YLR258W, strain gsy2, active compounds read low 1.02 | S. cerevisiae deletion strains, locus YLR262C, strain YPT6 (second series), active compounds read low 1.05 | S. cerevisiae deletion strains, locus YLR262C, strain YPT6, active compounds read low 1.04 | S. cerevisiae deletion strains, locus YLR268W, strain sec22, active compounds read low 1.05 | S. cerevisiae deletion strains, locus YLR320W, strain mms22, active compounds read low 1.04 | S. cerevisiae deletion strains, locus YLR330W, strain CHS5, active compounds read low 1.01 | S. cerevisiae deletion strains, locus YLR342W, strain FKS1 (second series), active compounds read low 1.01 | S. cerevisiae deletion strains, locus YLR342W, strain FKS1, active compounds read low 1.02 | S. cerevisiae deletion strains, locus YLR357W, strain rsc2, active compounds read low 1.09 | S. cerevisiae deletion strains, locus YLR370C, strain arc18, active compounds read low 1.02 | S. cerevisiae deletion strains, locus YLR371W, strain rom2, active compounds read low 1.01 | S. cerevisiae deletion strains, locus YLR384C, strain iki3, active compounds read low 1.03 | S. cerevisiae deletion strains, locus YLR418C, strain cdc73, active compounds read low 0.998 | S. cerevisiae deletion strains, locus YML016C, strain PPZ1, active compounds read low 1.01 | S. cerevisiae deletion strains, locus YML032C, strain rad52, active compounds read low 1.03 | S. cerevisiae deletion strains, locus YML120C, strain ndi1, active compounds read low 1.02 | S. cerevisiae deletion strains, locus YML124C, strain tub3, active compounds read low 1.01 | S. cerevisiae deletion strains, locus YMR058W, strain fet3, active compounds read low 1.01 | S. cerevisiae deletion strains, locus YMR078C, strain ctf18, active compounds read low 1.01 | S. cerevisiae deletion strains, locus YMR125W, strain sto1, active compounds read low 1.02 | S. cerevisiae deletion strains, locus YMR129W, active compounds read low 1.01 | S. cerevisiae deletion strains, locus YMR205C, strain PFK2, active compounds read low 1.05 | S. cerevisiae deletion strains, locus YMR223W, strain ubp8, active compounds read low 0.975 | S. cerevisiae deletion strains, locus YMR231W, strain pep5, active compounds read low 1.02 | S. cerevisiae deletion strains, locus YMR263W, strain SAP30, active compounds read low 1.01 | S. cerevisiae deletion strains, locus YMR307W, strain GAS1, active compounds read low 0.981 | S. cerevisiae deletion strains, locus YNL067W, strain RPL9B, active compounds read low 1.02 | S. cerevisiae deletion strains, locus YNL071W, strain lat1, active compounds read low 1.01 | S. cerevisiae deletion strains, locus YNL128W, strain TEP1, active compounds read low 1 | S. cerevisiae deletion strains, locus YNL153C, strain GIM3, active compounds read low 1.01 | S. cerevisiae deletion strains, locus YNL183C, strain NPR1, active compounds read low 0.946 | S. cerevisiae deletion strains, locus YNL209W, strain ssb2, active compounds read low 1.01 | S. cerevisiae deletion strains, locus YNL233W, strain BNI4, active compounds read low 1 | S. cerevisiae deletion strains, locus YNL248C, strain rpa49, active compounds read low 1.01 | S. cerevisiae deletion strains, locus YNL250W, strain rad50, active compounds read low 1.01 | S. cerevisiae deletion strains, locus YNL271C, strain bni1, active compounds read low 1.01 | S. cerevisiae deletion strains, locus YNL298W, strain CLA4, active compounds read low 1.02 | S. cerevisiae deletion strains, locus YNL307C, strain MCK1, active compounds read low 1.01 | S. cerevisiae deletion strains, locus YNL322C, strain KRE1 (second series), active compounds read low 1.03 | S. cerevisiae deletion strains, locus YNL322C, strain KRE1, active compounds read low 1 | S. cerevisiae deletion strains, locus YNR049C, strain mso1, active compounds read low 1.02 | S. cerevisiae deletion strains, locus YNR052C, strain pop2, active compounds read low 1 | S. cerevisiae deletion strains, locus YOL006C, strain TOP1, active compounds read low 1.02 | S. cerevisiae deletion strains, locus YOL012C, strain htz1 0.833 | S. cerevisiae deletion strains, locus YOL147C, strain pex11, active compounds read low 1.01 | S. cerevisiae deletion strains, locus YOR001W, strain rrp6, active compounds read low 0.971 | S. cerevisiae deletion strains, locus YOR061W, strain CKA2, active compounds read low 1.01 | S. cerevisiae deletion strains, locus YOR069W, strain VPS5, active compounds read low 1.01 | S. cerevisiae deletion strains, locus YOR070C, strain gyp1, active compounds read low 1.02 | S. cerevisiae deletion strains, locus YOR080W, strain dia2, active compounds read low 1.02 | S. cerevisiae deletion strains, locus YOR083W, strain WHI5, active compounds read low 1.04 | S. cerevisiae deletion strains, locus YOR106W, strain vam3, active compounds read low 1.03 | S. cerevisiae deletion strains, locus YOR136W, strain idh2, active compounds read low 0.992 | S. cerevisiae deletion strains, locus YOR144C, strain elg1, active compounds read low 1.01 | S. cerevisiae deletion strains, locus YOR184W, strain ser1, active compounds read low 1.01 | S. cerevisiae deletion strains, locus YOR231W, strain MKK1, active compounds read low 1.01 | S. cerevisiae deletion strains, locus YOR265W, strain rbl2, active compounds read low 1.01 | S. cerevisiae deletion strains, locus YOR270C, strain vph1, active compounds read low 1.02 | S. cerevisiae deletion strains, locus YOR290C, strain snf2, active compounds read low 1.02 | S. cerevisiae deletion strains, locus YOR316C, strain cot1, active compounds read low 1.01 | S. cerevisiae deletion strains, locus YPL051W, strain arl3, active compounds read low 1.01 | S. cerevisiae deletion strains, locus YPL055C, strain LGE1, active compounds read low 1.05 | S. cerevisiae deletion strains, locus YPL078C, strain atp4, active compounds read low 1.01 | S. cerevisiae deletion strains, locus YPL106C, strain sse1, active compounds read low 1.04 | S. cerevisiae deletion strains, locus YPL240C, strain hsp82, active compounds read low 1.02 | S. cerevisiae deletion strains, locus YPL241C, strain CIN2, active compounds read low 1.01 | S. cerevisiae deletion strains, locus YPL256C, strain CLN2, active compounds read low 0.98 | S. cerevisiae deletion strains, locus YPR119W, strain clb2, active compounds read low 1 | S. cerevisiae deletion strains, locus YPR141C, strain kar3, active compounds read low 1.02 | S. cerevisiae deletion strains, locus YPR163C, strain tif3, active compounds read low 1.02 | S. cerevisiae deletion strains, locus YPR167C, strain met16, active compounds read low 1.01 | S. cerevisiae deletion strains, strain wtn01, active compounds read low 1.04 | S. cerevisiae strains, strain wild type, active compounds read low 1

Reference: PubChem BioAssay AID1159580 (chemical genetic matrix, 2015)
